This is part of a sample that, as a whole, favours compounds with a hit. Of some 83,000 tested, about 20% had one in any assay.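 Method: cells in 96-well plates; compound added at one concentration; 48 h incubation; percent growth measured; values under 10 scored active.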 A number with no mark means an inactive call. Activity calls are given as the source filed them.
Each molecule was assayed on OVCAR-5 ovarian (assay: NCI-60 one-dose screen, 48 h (100 = growth as untreated, 0 = no growth, -100 = all killed)). Conditions: 10 µM.

How did the growth turn out when `CCOC(=O)c1cc(C(=O)c2cc(OC)c(OC)c(OC)c2)n2ncc3ccccc3c12` was run?
Its growth is 99.3%.

How did the growth turn out when `Cc1c(Cl)cccc1NC(=O)CCCl` was run?
The growth was 106%.

How did the growth turn out when `Cc1ccc(S(=O)(=O)N(C)CCCCCC(=O)O)cc1` was run?
The growth was 101%.

`COc1cc(-c2nn(-c3cccc(NC(=O)NCCNS(=O)(=O)c4ccc(Cl)cc4)c3)cc2-c2ccncc2)ccc1Cl` was tested. Which growth did it give?
Its growth is 27.9%.

How did the growth turn out when `CC(=O)Oc1cc(OC(C)=O)c2ccccc2c1OC(C)=O` was run?
Its growth is 115%.

`COc1cc(-c2nn(-c3cccc(NC(=O)CN4CCOCC4)c3)cc2-c2cccnc2)ccc1Cl` was tested. Which growth did it give?
Its growth is 108%.

For `Cc1ccc(NCCNCC(C)(C)O)c2c(=O)c3ccc(Cl)cc3sc12`, which growth is on record?
The growth was 59.9%.

With `COC(=O)C1(O)NC(=C(C#N)C#N)C(C#N)=C1C(=O)c1ccc(OC)c(OC)c1` (stereo not given) as the molecule, how does the growth read?
Its growth is 111%.

For `CCN(CC)CCOc1ccc2c(c1O)C(=O)c1ccccc1C2=O`, which growth is on record?
Its growth is 104%.

How did the growth turn out when `COc1cc(-c2nn(-c3ccc(NC(=O)NCCCNC(=O)c4ccccc4)cc3)cc2-c2ccncc2)ccc1Cl` was run?
The growth was 53%.

`COc1ccc2nc(-c3ccc(Cl)cc3)cc(-c3nnc(SC/C(=N\O)c4ccccc4)n3-c3ccccc3)c2c1` was tested. Which growth did it give?
Its growth is 88.6%.

With `CCOS(=O)(=O)c1c(C(C)C)cc(C(C)C)cc1C(C)C` as the molecule, how does the growth read?
Its growth is 90.6%.

How did the growth turn out when `O=S(=O)(O)c1cccc(Nc2ccc3ccccc3c2)c1` was run?
Its growth is 106%.

How did the growth turn out when `CN(C)CCCSc1ccccc1NC1=C(Cl)C(=O)C(Nc2ccccc2SCCCN(C)C)=C(Cl)C1=O` was run?
The growth was 33.4%.

How did the growth turn out when `Brc1ccc2c(c1)-c1ccccc1C1=NCCN12` was run?
The growth was -8.25% (active).

For `CC(C)CCN(CCC(C)C)CC(=O)Nc1ccc(S(=O)(=O)c2ccc(NC(=O)CN(CCC(C)C)CCC(C)C)cc2)cc1`, which growth is on record?
The growth was 54.3%.

With `CCNCC(=O)Nc1ccc(C(=O)OCC)cc1` as the molecule, how does the growth read?
Its growth is 103%.

How did the growth turn out when `O=C(NCCCNS(=O)(=O)c1ccc(Cl)cc1)Nc1ccc(-n2cc(-c3ccncc3)c(-c3ccc(Cl)c(O)c3)n2)cc1` was run?
The growth was 70.8%.

`C1CN(CC2CCC(CN3CCOCC3)O2)CCO1` (stereo not given) was tested. Which growth did it give?
The growth was 109%.

For `CCN(CC)CC(=O)N(CC)c1ccc(C)c(Cl)c1`, which growth is on record?
Its growth is 104%.

With `CC(CN(C)C)Oc1ccc(OC(C)CN(C)C)c2c1C(=O)c1ccccc1C2=O` (stereo not given) as the molecule, how does the growth read?
Its growth is 63.6%.

For `O=C1c2ccccc2C(=O)c2c1ccc(C(Br)Br)c2[N+](=O)[O-]`, which growth is on record?
The growth was 49.7%.

With `COc1cc(-c2nn(-c3cccc(NC(=O)CCN4CCN(c5ccccc5)CC4)c3)cc2-c2ccncc2)ccc1Cl` as the molecule, how does the growth read?
Its growth is 47.5%.

For `O=C(Nc1ccc(F)cc1)c1cc2ccccc2cc1O`, which growth is on record?
The growth was 100%.

For `O=C(Nc1ccc2c(O)cc(S(=O)(=O)O)cc2c1)c1ccc([N+](=O)[O-])cc1`, which growth is on record?
The growth was 101%.

How did the growth turn out when `CN(C)CCCOc1cccc(NC2=C(Cl)C(=O)C(Nc3cccc(OCCCN(C)C)c3)=C(Cl)C2=O)c1` was run?
The growth was -47.9% (active).

`COc1cc(OC)c2c(=O)c(O)c(-c3ccccc3)oc2c1` was tested. Which growth did it give?
Its growth is 89%.

For `CC(=O)Nc1ccc(CC[C@H]2CCC/C=C/[C@@H]3C[C@H](O)C[C@H]3[C@H](O)/C=C/C(=O)O2)cc1`, which growth is on record?
The growth was 23%.

`Nc1ncnc2c1ncn2C1(CO)OCC(O)C(O)C1O` (stereo not given) was tested. Which growth did it give?
The growth was 109%.

For `O=C(Nc1cccc2c1CCCC2)c1cc2ccccc2cc1O`, which growth is on record?
Its growth is 103%.

`CN(C)CCCOc1ccccc1NC1=C(Cl)C(=O)C(Nc2ccccc2OCCCN(C)C)=C(Cl)C1=O` was tested. Which growth did it give?
Its growth is -60.1% (active).

Which growth does the source give for `O=C(N/N=C/c1ccc([N+](=O)[O-])cc1)c1ccccc1Nc1cccc(C(F)(F)F)c1` here?
The growth was 98.6%.

`NNC(=O)Oc1c(Cl)cc(Cl)cc1[N+](=O)[O-]` was tested. Which growth did it give?
The growth was 104%.

For `Nc1ccc(/C=N/Nc2ccnc3c(O)cccc23)c2cccnc12`, which growth is on record?
Its growth is 107%.

How did the growth turn out when `O=S(=O)(O)c1ccc(Cl)cc1` was run?
Its growth is 103%.

`COc1cc(-c2nn(-c3cccc(NC(=O)NCCNC(=O)c4cccc(C(F)(F)F)c4)c3)cc2-c2ccncc2)ccc1Cl` was tested. Which growth did it give?
The growth was 85.1%.

Which growth does the source give for `CCOC(=O)c1cc(C(=O)c2cc(OC)c(OC)c(OC)c2)n2ccc(-c3cc[n+](CC(=O)c4cc(OC)c(OC)c(OC)c4)cc3)cc12` here?
Its growth is 92.5%.

Which growth does the source give for `CCOC(=O)c1cc(C(=O)c2cc(OC)c(OC)c(OC)c2)n2nc(C)ccc12` here?
The growth was 64.9%.

Which growth does the source give for `CCOC(=O)c1cc(C(=O)c2ccc(Cl)cc2)n2ccc(-c3cc[n+](CC(=O)c4ccc(OC)cc4)cc3)cc12` here?
The growth was 112%.

Which growth does the source give for `C/C=C/CSC(C)(C)C(=O)NC` here?
The growth was 113%.
